# According to PubChem BioAssay (NCATS):
# Where “and” joins values, the source holds several entries; their conditions need not be identical. Identical values can stand only once. A number with no mark means an inactive call.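 The calls were made as follows: active = compounds whose dose series gives a full or clear partial fitted curve of increased nuclear translocation; inconclusive = weak partial curve or effect only at the top dose; inactive = no dose-dependent translocation response.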
# Biological target: Glucocorticoid receptor (Homo sapiens) (UniProt P04150)
# Sequence (P04150 whole entry, looked up): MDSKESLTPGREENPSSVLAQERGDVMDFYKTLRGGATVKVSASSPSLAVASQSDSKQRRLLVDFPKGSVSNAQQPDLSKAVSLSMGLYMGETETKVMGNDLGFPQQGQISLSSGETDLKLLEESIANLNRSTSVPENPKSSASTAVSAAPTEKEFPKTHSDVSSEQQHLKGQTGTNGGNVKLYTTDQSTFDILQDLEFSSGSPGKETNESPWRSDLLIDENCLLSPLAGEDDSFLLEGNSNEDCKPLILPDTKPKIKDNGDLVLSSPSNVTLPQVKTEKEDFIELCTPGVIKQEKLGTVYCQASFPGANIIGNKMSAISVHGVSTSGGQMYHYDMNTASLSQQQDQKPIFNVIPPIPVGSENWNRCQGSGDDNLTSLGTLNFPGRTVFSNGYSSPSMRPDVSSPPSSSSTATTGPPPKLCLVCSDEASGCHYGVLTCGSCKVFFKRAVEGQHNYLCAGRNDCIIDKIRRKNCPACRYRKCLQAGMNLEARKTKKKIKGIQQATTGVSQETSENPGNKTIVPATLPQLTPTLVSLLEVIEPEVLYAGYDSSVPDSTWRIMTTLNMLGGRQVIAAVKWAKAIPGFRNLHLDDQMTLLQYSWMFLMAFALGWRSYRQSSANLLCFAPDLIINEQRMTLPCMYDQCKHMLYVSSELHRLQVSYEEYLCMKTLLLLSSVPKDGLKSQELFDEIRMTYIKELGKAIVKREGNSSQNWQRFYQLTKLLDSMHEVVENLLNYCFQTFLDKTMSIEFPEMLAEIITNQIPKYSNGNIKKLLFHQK
# Experiment: GR-GFP Redistribution (AID 450)
# Settings: U2OS GR-GFP nuclear translocation, laser cytometry, 2 h
# From the text: NIH Molecular Libraries Screening Centers Network [MLSCN]
# NIH Chemical Genomics Center [NCGC]
# The glucocorticoid receptor (GR) Redistribution assay (BioImage) enables the visualization of GR cytoplasmic to nuclear translocation by the use of a GR-GFP fusion. GR is normally cytosolic, however ligands such as dexamethasone, cause nuclear translocation where the protein binds to response elements and interacts with various co-factors to modulate transcription. Because both functional agonists and antagonists can induce nuclear translocation, this assay can detect ligands regardless of their effects on gene expression. GR-GFP expressing U20S cells were used here. Dexamethasone was the positive control for translocation and data normalization. Detection of nuclear translocation was performed in 1536-well plates using the Acumen laser scanning plate cytometer (TTP LabTech). Validation of this assay and a detailed protocol have been described.
# NCGC Assay Protocol Summary:
# GR-GFP U2OS cells were maintained in DMEM with Glutamax and high glucose, 1% v/v penicillin-streptomycin, and 0.5 mg/mL Geneticin. For cell culture, 10% […] fetal bovine serum (FBS) was used (Invitrogen #26140-079). For cell plating 10% dextran, charcoal-stripped FBS (Hyclone SH30068.03) was used. U2OS cells were trypsin treated, suspended in medium, and passed through a 40 um basket filter. The cells were seeded at 600 cells/5 uL/well into clear-bottom black sided 1536-well plates and incubated for approximately 20 hrs, 37degC, 5%, CO2 in a tissue culture incubator. Twenty-three nL of compound was delivered by pin tool and the plates were incubated as above for 2 hrs. The compounds were tested as a 7-point titration ranging from 46 uM to 0.6 nM. The cells were fixed using the Kalypsys Washer/Dispenser station. The fixing protocol involved aspiration of the cell media, addition of 6 uL/well of PBS, aspiration of PBS, addition of 5uL/well of 100% methanol, aspiration of methanol, and addition of 3 uL/well PBS with 1.5 uM propidium iodide (PI). The plates were read by the Acumen Explorer using a 1 x 8 um scan of the whole well area. PI fluorescence triggered the collection of PI and GFP signals. A nuclei population was defined by a 10 to 100 um width and depth filter that eliminated small and large fluorescent particles. Two subpopulations of nuclei were then defined by peak intensity of GFP fluorescence to obtain translocated and untranslocated objects. The number of translocated objects was used for data normalization.
# Keywords: NIH Roadmap, MLSCN, MLI, MLSMR, sOGT, qHTS, NCGC
# Potency is read from the fitted curve at half-maximal effect.
row,SMILES,Potency
1,CCCCCCCCC(=O)NCc1ccc(O)c(OC)c1,> 46 µM
2,O=C(O)c1nn(Cc2ccc(Cl)cc2Cl)c2ccccc12,> 46 µM
3,NC(=O)CN1CCCC1=O,> 46 µM and > 20.6 µM
4,C[N+]1(C)[C@@H]2CC[C@H]1CC(OC(=O)C(CO)c1ccccc1)C2 (stereo partly specified),> 20.6 µM
5,OC(c1ccccc1)(c1ccccc1)C1CCNCC1,> 20.6 µM
6,Oc1ccc2[nH]cc(CCCCN3CC=C(c4ccccc4)CC3)c2c1,> 46 µM
7,COc1ccc(CN2CCNCC2)c(OC)c1OC,> 20.6 µM
8,O=C(CCCN1CCC(n2c(=O)[nH]c3ccccc32)CC1)c1ccc(F)cc1,> 20.6 µM
9,O=C1NCN(c2ccccc2)C12CCN(CCCOc1ccc(F)cc1)CC2,> 46 µM
10,CC(C)[N+](C)(CCC(C(N)=O)(c1ccccc1)c1ccccc1)C(C)C,> 20.6 µM
11,COc1ccc(C(=O)N2CCCC2=O)cc1,> 46 µM and > 20.6 µM
12,COC(=O)C1=CCCN(C)C1,> 46 µM and > 20.6 µM
13,CN1[C@@H]2CC[C@H]1CC(OC(=O)c1cc(Cl)cc(Cl)c1)C2 (stereo partly specified),> 46 µM
14,c1ccc2nc(N3CCNCC3)ccc2c1,> 46 µM and > 20.6 µM
15,CCC(=O)O[C@H]1CC[C@H]2[C@@H]3CCC4=CC(=O)CC[C@]4(C)[C@H]3CC[C@]12C,> 20.6 µM
16,COP(=O)(OC)C(O)C(Cl)(Cl)Cl (stereo unspecified),> 20.6 µM
